Assay in all cases: NCI-60 one-dose screen, 48 h (100 = growth as untreated, 0 = no growth, -100 = all killed)
One assay concerns EKVX NSCLC. The conditions noted are these: 10 µM unless noted.
Another assay relates to SN12C renal. Conditions: 10 µM unless noted.
For a further assay, the system named is UO-31 renal. The conditions noted are these: 10 µM unless noted.
The subject of the next assay is TK-10 renal. The conditions noted are these: 10 µM unless noted.
The next assay concerns ACHN renal. The conditions noted are these: 10 µM unless noted.
The next assay relates to A498 renal. The conditions noted are these: 10 µM unless noted.
Another assay concerns CCRF-CEM leukemia. Conditions: 10 µM unless noted.
In another assay the test system is MOLT-4 leukemia. Conditions: 10 µM unless noted.
For the next assay, the system named is SR leukemia. The conditions noted are these: 10 µM unless noted.
The subject of the next assay is RPMI-8226 leukemia. The conditions noted are these: 10 µM unless noted.
A further assay relates to OVCAR-8 ovarian. The conditions noted are these: 10 µM unless noted.
The subject of a further assay is OVCAR-5 ovarian. The conditions noted are these: 10 µM unless noted.
Another assay concerns OVCAR-4 ovarian. Conditions: 10 µM unless noted.
For the next assay, the system named is SK-OV-3 ovarian. The conditions noted are these: 10 µM unless noted.
A further assay has as its system IGROV1 ovarian. Conditions: 10 µM unless noted.
In a further assay the test system is OVCAR-3 ovarian. Conditions: 10 µM unless noted.
The subject of the next assay is HS 578T breast. Conditions: 10 µM.
A further assay concerns NCI/ADR-RES ovarian. The conditions noted are these: 10 µM unless noted.

This is part of a sample that, as a whole, favours compounds with a hit. Of some 83,000 tested, about 20% had one in any assay.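 Values shown are percent growth following 48 h exposure of cells in 96-well plates to a single concentration of compound; below 10 was considered active.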 Unmarked numbers belong to inactive results. Calls of active or inactive are those of the source.

Turning to `Cc1ccc2oc(=O)cc(-c3nc4ccc([N+](=O)[O-])cc4[nH]3)c2c1`, the growth in the assay with EKVX NSCLC was 62.6%; in the assay with SN12C renal, 59.7%; in the assay with UO-31 renal it was 51.7%; in the assay on TK-10 renal, 62%; in the assay on ACHN renal, 63%; with A498 renal, 43.7%. Further, the growth in the assay with CCRF-CEM leukemia is 51.6%; with MOLT-4 leukemia it was 39.6%; in the assay with SR leukemia, 83%; with RPMI-8226 leukemia it was 30.9%; in the assay on OVCAR-8 ovarian it was 55.6%; in the assay on OVCAR-5 ovarian, 98.3%. Besides, the growth in the assay with OVCAR-4 ovarian was 31.3%; in the assay with SK-OV-3 ovarian it was 79.4%; in the assay on IGROV1 ovarian, 70.6%; with OVCAR-3 ovarian it was 43.5%; in the assay with HS 578T breast it was 63.9%; with NCI/ADR-RES ovarian, 20.9%.
For `COCCOCCOCc1n(Cc2ccc3ccccc3n2)c2ccccc2[n+]1Cc1ccc2ccccc2c1`, the growth in the assay with EKVX NSCLC is 31%; in the assay with SN12C renal, 5.5% (active); in the assay on UO-31 renal it was 79.2%; in the assay with TK-10 renal it was -8.46% (active); in the assay on ACHN renal, 71.1%; with A498 renal, -15.8% (active). Also, the growth with CCRF-CEM leukemia is 1.17% (active); in the assay with MOLT-4 leukemia, -20.5% (active); in the assay on SR leukemia it was -37.1% (active); in the assay with RPMI-8226 leukemia, -30.3% (active); in the assay with OVCAR-8 ovarian it was 9.25% (active); in the assay with OVCAR-5 ovarian, 14.7%. Moreover, the growth was 9.99% (active) with OVCAR-4 ovarian; -6.91% (active) with SK-OV-3 ovarian; -9.44% (active) in the assay on IGROV1 ovarian; 1.01% (active) in the assay with OVCAR-3 ovarian; 20.3% in the assay on HS 578T breast; 98.9% in the assay with NCI/ADR-RES ovarian.
With `CCOc1ccc([C@@H]2[C@@H](Oc3ccccc3)C(=O)N2c2cc(OC)c(OC)c(OC)c2)cc1`, the growth with EKVX NSCLC is 43.5%; with SN12C renal, 31.4%; with UO-31 renal it was 35.3%; with TK-10 renal, 48.1%; with ACHN renal, 25.3%; in the assay on A498 renal it was -9.61% (active). Further, the growth is 7.6% (active) in the assay with CCRF-CEM leukemia; 5.59% (active) in the assay with MOLT-4 leukemia; 5.44% (active) with SR leukemia; 5.16% (active) with RPMI-8226 leukemia; 24.2% in the assay with OVCAR-8 ovarian; 43% with OVCAR-5 ovarian. Also, the growth in the assay with OVCAR-4 ovarian is 43.9%; in the assay on SK-OV-3 ovarian it was 29.6%; in the assay on IGROV1 ovarian it was 21.5%; in the assay with OVCAR-3 ovarian it was -8.31% (active); in the assay on HS 578T breast, 34.6%; in the assay on NCI/ADR-RES ovarian, 14%.
`O=C(O)Cn1ccc2ccccc21`: the growth in the assay with EKVX NSCLC was 102%; with SN12C renal it was 113%; in the assay with UO-31 renal, 76.4%; in the assay with TK-10 renal, 153%; in the assay with ACHN renal, 99.9%; with A498 renal it was 110%. In addition, the growth with CCRF-CEM leukemia was 98.4%; in the assay on OVCAR-8 ovarian, 92.6%; in the assay on OVCAR-5 ovarian it was 100%; in the assay on OVCAR-4 ovarian, 97.8%; in the assay on SK-OV-3 ovarian it was 134%; in the assay with IGROV1 ovarian it was -6.06% (active). The growth in the assay on OVCAR-3 ovarian was 104%; in the assay on HS 578T breast, 108%; with NCI/ADR-RES ovarian it was 103%.
Turning to `COc1ccc([C@@H]2[C@@H](Oc3ccccc3)C(=O)N2c2cc(OC)c(OC)c(OC)c2)cc1F`, the growth in the assay with EKVX NSCLC is 34.6%; in the assay on SN12C renal, 24.6%; in the assay with UO-31 renal it was 24.4%; with TK-10 renal, 44.7%; in the assay with ACHN renal it was 21.5%; in the assay on A498 renal, -9.03% (active). Besides, the growth was 8.73% (active) with CCRF-CEM leukemia; 6.79% (active) in the assay with MOLT-4 leukemia; 5.09% (active) with SR leukemia; 3.15% (active) in the assay on RPMI-8226 leukemia; 6.55% (active) with OVCAR-8 ovarian; 19.8% with OVCAR-5 ovarian. The growth is 39% in the assay with OVCAR-4 ovarian; 16.6% in the assay with SK-OV-3 ovarian; 18.5% in the assay with IGROV1 ovarian; 1.08% (active) in the assay on OVCAR-3 ovarian; 26% with HS 578T breast; 12.2% with NCI/ADR-RES ovarian.
Take `Cc1n(Cc2ccc3ccccc3n2)cc[n+]1Cc1ccc2ccccc2c1`: the growth was 48.3% in the assay on EKVX NSCLC; 1.98% (active) with SN12C renal; 81% with UO-31 renal; 37.8% in the assay with TK-10 renal; 88.5% in the assay with ACHN renal; -2.15% (active) in the assay on A498 renal. For the same molecule, the growth in the assay on CCRF-CEM leukemia is 16.3%; with MOLT-4 leukemia, 5.13% (active); with SR leukemia, 11.6%; in the assay with RPMI-8226 leukemia it was -3.22% (active); with OVCAR-8 ovarian it was 11.9%; in the assay with OVCAR-5 ovarian it was 9.08% (active). Besides, the growth in the assay with OVCAR-4 ovarian was 7.17% (active); in the assay with SK-OV-3 ovarian, -2.36% (active); in the assay with IGROV1 ovarian, 5.65% (active); in the assay with OVCAR-3 ovarian, 6.35% (active); with HS 578T breast, 24.4%; in the assay with NCI/ADR-RES ovarian it was 98.7%.
Consider `CNC(=O)c1cc(Oc2ccc(NC(=O)c3nc(S(C)(=O)=O)n(C)c3-c3ccc(F)cc3)cc2)ccn1`, for which the growth was 71.2% with EKVX NSCLC; 54.9% in the assay with SN12C renal; 47.9% in the assay on UO-31 renal; 68.5% with TK-10 renal; 45.8% in the assay with ACHN renal; 38% in the assay with A498 renal. Further, the growth with CCRF-CEM leukemia is 85%; in the assay with MOLT-4 leukemia, 62.4%; in the assay with SR leukemia, 60.2%; in the assay on RPMI-8226 leukemia it was 55.6%; with OVCAR-8 ovarian, 75.8%; in the assay on OVCAR-5 ovarian it was 104%. The growth was 67.1% with OVCAR-4 ovarian; 58.9% in the assay on SK-OV-3 ovarian; 54.3% in the assay on IGROV1 ovarian; 69.6% with OVCAR-3 ovarian; 76.9% in the assay with HS 578T breast; 77.8% in the assay on NCI/ADR-RES ovarian.
Take `Cc1nc([C@H]2CC[C@H]3[C@@H]4CCC5=CC(=O)CC[C@]5(C)[C@H]4CC[C@]23C)cs1`: the growth was 42.2% in the assay on EKVX NSCLC; 84.1% in the assay with SN12C renal; 76.3% in the assay with UO-31 renal; 103% in the assay on TK-10 renal; 68.6% in the assay with ACHN renal; 74.4% with A498 renal. Further, the growth with CCRF-CEM leukemia was 40.7%; in the assay with OVCAR-8 ovarian, 47.9%; in the assay with OVCAR-5 ovarian it was 91.4%; with OVCAR-4 ovarian, 27.4%; in the assay on SK-OV-3 ovarian it was 85.3%; in the assay with IGROV1 ovarian it was 109%. The growth is 95.9% in the assay on OVCAR-3 ovarian, 104% with HS 578T breast and 43.7% in the assay with NCI/ADR-RES ovarian.
With `COc1ccc(/C=C(/C(=O)N2CCN(c3ccccc3)CC2)c2cc(OC)c(OC)c(OC)c2)cc1O`, the growth with EKVX NSCLC was 41%; with SN12C renal, 31.4%; with UO-31 renal it was 45.6%; in the assay with TK-10 renal, 64%; in the assay with ACHN renal, 33.1%; in the assay on A498 renal it was -3.6% (active). Also, the growth with CCRF-CEM leukemia is 8.16% (active); in the assay with MOLT-4 leukemia, 8.78% (active); in the assay on SR leukemia, 9.53% (active); in the assay on RPMI-8226 leukemia, 10.9%; with OVCAR-8 ovarian, 14.1%; in the assay with OVCAR-5 ovarian, 51.2%. Further, the growth is 55.7% in the assay with OVCAR-4 ovarian; 30.4% in the assay on SK-OV-3 ovarian; 32.2% with IGROV1 ovarian; -33.1% (active) with OVCAR-3 ovarian; 39.1% in the assay with HS 578T breast; 3.09% (active) in the assay with NCI/ADR-RES ovarian.

The record behind these values is PubChem BioAssay (NCI).
